Results as given in PubChem BioAssay AID1159580 (chemical genetic matrix, 2015).
Where “and” joins values, the source holds several entries; their conditions need not be identical. Equal entries are not always repeated. About 2,000 (36%) of roughly 5,500 compounds were called active. Not shown: some 18% with an inconclusive outcome. Rule as the data show it: active = normalized growth mostly below about 0.91 (no sharp cut-off); inconclusive = no clear call, values can overlap the other calls; inactive = mostly above about 0.92. The list shows a part of the results.

Assay: chemical genetic growth profiling, strain panel (AID 1159580);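 also: tested at 20 µM; growth read once vehicle control cultures reached saturation at 30 °C; 1 = growth at the plate median or of vehicle wells; lower values mean less growth of the strain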
Settings: S. cerevisiae deletion strains, growth OD

Measured: normalized growth

CC(=O)OC(C)(C)[C@@H]1Cc2cc3ccc(=O)oc3cc2O1
inactive: locus YAL021C, strain ccr4, hits give low values 1.01 | locus YAL026C, strain drs2, hits give low values 0.984 | locus YAL030W, strain snc1, hits give low values 0.963 | locus YBL061C, strain skt5, hits give low values 0.969 | locus YBR009C, strain hhf1, hits give low values 0.909 | locus YBR021W, strain FUR4, hits give low values 0.99 | locus YBR023C, strain chs3, hits give low values 0.972 | locus YBR171W, strain sec66, hits give low values 0.968 | locus YBR229C, strain ROT2, hits give low values 1 | locus YBR231C, strain swc5, hits give low values 0.968 | locus YBR279W, strain paf1, hits give low values 0.975 | locus YCL011C, strain gbp2, hits give low values 0.954 | locus YCL016C, strain dcc1, hits give low values 0.977 | locus YCL029C, strain bik1, hits give low values 1.01 | locus YCL061C, strain MRC1, hits give low values 0.978 | locus YCL069W, strain vba3, hits give low values 0.963 | locus YCR088W, strain abp1, hits give low values 0.982 | locus YDL005C, strain med2, hits give low values 0.977 | locus YDL035C, strain GPR1, hits give low values 1.01 | locus YDL040C, strain nat1, hits give low values 0.968 | locus YDL074C, strain BRE1, hits give low values 1.03 | locus YDL101C, strain DUN1, hits give low values 0.999 | locus YDL185W, strain tfp1, hits give low values 1 | locus YDL192W, strain arf1, hits give low values 0.989 | locus YDR001C, strain nth1, hits give low values 0.965 | locus YDR069C, strain doa4, hits give low values 0.962 | locus YDR101C, strain arx1, hits give low values 1.01 | locus YDR137W, strain rgp1, hits give low values 0.992 | locus YDR150W, strain NUM1, hits give low values 1.01 | locus YDR159W, strain sac3, hits give low values 0.936 | locus YDR162C, strain NBP2, hits give low values 1 | locus YDR195W, strain ref2 0.959 | locus YDR297W, strain sur2, hits give low values 0.972 | locus YDR318W, strain mcm21, hits give low values 0.991 | locus YDR334W, strain swr1, hits give low values 0.972 | locus YDR335W, strain msn5, hits give low values 0.992 | locus YDR388W, hits give low values 1 | locus YDR392W, strain spt3, hits give low values 0.789 | locus YDR502C, strain sam2, hits give low values 1.01 | locus YEL003W, strain gim4, hits give low values 0.968 | locus YEL037C, strain rad23, hits give low values 0.965 | locus YEL061C, strain CIN8 (second series), hits give low values 0.97 | locus YEL061C, strain CIN8, hits give low values 1 | locus YER015W, strain faa2, hits give low values 0.989 | locus YER016W, strain bim1, hits give low values 0.982 | locus YER110C, hits give low values 0.995 | locus YER111C, strain swi4, hits give low values 0.974 | locus YER155C, strain BEM2 (second series), hits give low values 0.94 | locus YER155C, strain BEM2, hits give low values 0.999 | locus YER167W, strain BCK2, hits give low values 0.998 | locus YFR010W, strain ubp6, hits give low values 0.969 | locus YGL078C, strain dbp3, hits give low values 1.02 | locus YGL086W, strain mad1, hits give low values 1.01 | locus YGL167C, strain pmr1, hits give low values 0.949 | locus YGL173C, strain kem1, hits give low values 0.961 | locus YGL227W, strain vid30, hits give low values 0.966 | locus YGL240W, strain doc1, hits give low values 0.96 | locus YGL248W, strain PDE1, hits give low values 0.997 | locus YGL253W, strain hxk2, hits give low values 0.985 | locus YGR135W, strain pre9, hits give low values 0.989 | locus YGR229C, strain SMI1, hits give low values 1.04 | locus YGR252W, strain gcn5, hits give low values 0.916 | locus YHR013C, strain ard1, hits give low values 0.92 | locus YHR027C, strain rpn1, hits give low values 0.984 | locus YHR030C, strain SLT2, hits give low values 0.998 and 0.969 | locus YHR079C, strain IRE1 (second series), hits give low values 1 | locus YHR079C, strain IRE1, hits give low values 0.978 | locus YHR094C, strain hxt1, hits give low values 1.01 | locus YHR129C, strain ARP1, hits give low values 0.996 | locus YHR142W, strain chs7, hits give low values 0.993 | locus YHR200W, strain rpn10, hits give low values 0.989 | locus YIL066C, strain RNR3, hits give low values 1.01 | locus YIL073C, strain SPO22, hits give low values 1.04 | locus YIL125W, strain kgd1, hits give low values 1.02 | locus YIR030C, strain dcg1, hits give low values 0.997 | locus YJL092W, strain hpr5, hits give low values 0.986 | locus YJL095W, strain BCK1 (second series), hits give low values 0.983 | locus YJL095W, strain BCK1, hits give low values 1.01 and 1.05 | locus YJL115W, strain asf1, hits give low values 0.983 | locus YJL129C, strain trk1, hits give low values 0.981 | locus YJL134W, strain LCB3, hits give low values 1.01 | locus YJL154C, strain vps35, hits give low values 0.966 | locus YJL164C, strain tpk1, hits give low values 0.996 | locus YJL166W, strain qcr8, hits give low values 0.979 | locus YJL168C, strain set2, hits give low values 1 | locus YJL187C, strain SWE1 (second series), hits give low values 1 | locus YJL187C, strain SWE1, hits give low values 0.971 | locus YJR043C, strain POL32, hits give low values 0.991
